What all share (assay): NCI-60 one-dose screen, 48 h (100 = growth as untreated, 0 = no growth, -100 = all killed)
For one experiment, the system named is A549/ATCC NSCLC. The note with it: 10 µM unless noted.
The subject of a further experiment is DU-145 prostate. The note with it: 10 µM unless noted.
A further experiment relates to K-562 leukemia. The note with it: 10 µM unless noted.
The subject of a further experiment is RXF 393 renal. The note with it: 10 µM unless noted.
For a further experiment, the system named is SF-295 CNS. Particulars: 10 µM unless noted.
A further experiment relates to UACC-257 melanoma. The note with it: 10 µM unless noted.
The next experiment deals with SNB-75 CNS. Particulars: 10 µM unless noted.
A further experiment relates to ACHN renal. Particulars: 10 µM unless noted.
A further experiment has as its system CAKI-1 renal. The note with it: 10 µM unless noted.
In another experiment the test system is A498 renal. The note with it: 10 µM unless noted.
For another experiment, the system named is HL-60(TB) leukemia. Particulars: 10 µM unless noted.
Another experiment relates to OVCAR-5 ovarian. The note with it: 10 µM unless noted.
The subject of a further experiment is SK-OV-3 ovarian. The note with it: 10 µM unless noted.
The next experiment deals with HS 578T breast. The note with it: 10 µM unless noted.
Another experiment relates to NCI/ADR-RES ovarian. The note with it: 10 µM unless noted.
In the next experiment the test system is T-47D breast. Particulars: 10 µM unless noted.
A further experiment deals with BT-549 breast. The note with it: 10 µM.
A further experiment deals with HT29 colon. Particulars: 10 µM unless noted.
For a further experiment, the system named is SK-MEL-2 melanoma. The note with it: 10 µM unless noted.
The next experiment has as its system OVCAR-4 ovarian. Particulars: 10 µM unless noted.

This is part of a sample that, as a whole, favours compounds with a hit. Of some 83,000 tested, about 20% had one in any assay.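 Cell lines were cultured in 96-well plates, exposed to a single compound concentration, and assessed for percent growth 48 hours later.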 Values without a mark were called inactive. The source made the active and inactive calls. The calls were made as follows: active = growth percent below 10; inactive = the rest.

As to `O=C(c1cccs1)C1NO[N+]([O-])=C1c1cccs1` (centres undefined), the growth is 86.9% in the experiment on A549/ATCC NSCLC; 120% in the experiment on DU-145 prostate; 37.4% with K-562 leukemia; -25.1% (active) in the experiment on RXF 393 renal; 107% in the experiment with SF-295 CNS; 46.2% in the experiment with UACC-257 melanoma. For the same compound, the growth in the experiment with SNB-75 CNS is -11.5% (active); in the experiment on ACHN renal, 22.8%; in the experiment on CAKI-1 renal, -62.9% (active); with A498 renal, 113%; in the experiment on HL-60(TB) leukemia, 9.45% (active); in the experiment on OVCAR-5 ovarian, 114%. Also, the growth in the experiment on SK-OV-3 ovarian is 118%; with HS 578T breast it was 83%; with NCI/ADR-RES ovarian, 47.5%; with T-47D breast, 26.3%; in the experiment with BT-549 breast it was 88.7%.
Turning to `O=C1NC2(CCNCC2)Nc2ccccc21`, the growth with A549/ATCC NSCLC is 69.1%; in the experiment on DU-145 prostate it was 108%; with RXF 393 renal it was 111%; in the experiment with SF-295 CNS it was 107%; in the experiment with UACC-257 melanoma it was 85.7%; in the experiment on HT29 colon, 98.2%. Moreover, the growth with SNB-75 CNS is 82.8%; with SK-MEL-2 melanoma it was 98.1%; in the experiment with ACHN renal, 110%; with A498 renal, 95.5%; in the experiment on HL-60(TB) leukemia it was 95.6%; with OVCAR-5 ovarian, 115%. Also, the growth with OVCAR-4 ovarian is 116%; in the experiment on SK-OV-3 ovarian, 103%; in the experiment with HS 578T breast, 102%; with NCI/ADR-RES ovarian, 109%; in the experiment on T-47D breast, 109%; in the experiment with BT-549 breast, 108%.
For `CCN(CC)CCOc1c(C(C)C)cccc1C(C)C`, the growth in the experiment on A549/ATCC NSCLC was 89.5%; with K-562 leukemia, 111%; in the experiment with RXF 393 renal it was 112%; in the experiment on SF-295 CNS, 93.8%; with UACC-257 melanoma, 94.8%; in the experiment with HT29 colon, 95.4%. In addition, the growth in the experiment with SNB-75 CNS was 84.8%; with SK-MEL-2 melanoma, 96.9%; in the experiment with ACHN renal, 97.4%; in the experiment with CAKI-1 renal, 89.8%; in the experiment with A498 renal, 82.1%; in the experiment on HL-60(TB) leukemia, 107%. For the same compound, the growth in the experiment with OVCAR-5 ovarian was 90.6%; in the experiment on OVCAR-4 ovarian it was 99.3%; in the experiment on SK-OV-3 ovarian, 112%; with HS 578T breast it was 110%; in the experiment on NCI/ADR-RES ovarian, 101%; in the experiment with T-47D breast it was 85.1%. Besides, in the experiment with BT-549 breast, the growth is 123%.
With `CCOC(=O)Nc1cc(Cl)c([N+](=O)[O-])c(NC(=O)OCC)n1`, the growth is 95.2% in the experiment on A549/ATCC NSCLC; 107% in the experiment on DU-145 prostate; 8.75% (active) in the experiment on K-562 leukemia; 99.3% in the experiment on RXF 393 renal; 101% in the experiment with SF-295 CNS; 88.8% in the experiment with UACC-257 melanoma. Further, the growth with HT29 colon was 82.5%; in the experiment on SNB-75 CNS, 97.3%; in the experiment on SK-MEL-2 melanoma, 74.6%; with ACHN renal, 53.6%; with CAKI-1 renal, -95.5% (active); in the experiment on A498 renal, 93.1%. For the same compound, the growth in the experiment on HL-60(TB) leukemia is 38.2%; in the experiment on OVCAR-5 ovarian, 104%; in the experiment with OVCAR-4 ovarian, 112%; with SK-OV-3 ovarian it was 103%; with HS 578T breast, 106%; in the experiment on NCI/ADR-RES ovarian, 102%. Besides, the growth was 82.1% in the experiment on T-47D breast and 94.6% in the experiment with BT-549 breast.
For `O=C(CCCN1CCC2(CC1)C(=O)NCN2c1ccc(F)cc1)c1ccc(F)cc1`, the growth with DU-145 prostate was 122%; with K-562 leukemia, 113%; in the experiment with RXF 393 renal, 102%; in the experiment on SF-295 CNS, 180%; in the experiment on UACC-257 melanoma it was 104%; with HT29 colon, 111%. Besides, the growth with SNB-75 CNS is 92.4%; with SK-MEL-2 melanoma, 84.9%; with ACHN renal it was 108%; with CAKI-1 renal it was 121%; in the experiment with A498 renal, 106%; with HL-60(TB) leukemia, 100%. The growth is 91.3% in the experiment with OVCAR-5 ovarian; 108% in the experiment on OVCAR-4 ovarian; 98.4% in the experiment on SK-OV-3 ovarian; 133% in the experiment on HS 578T breast; 97.9% in the experiment with NCI/ADR-RES ovarian; 102% in the experiment with T-47D breast. Further, in the experiment with BT-549 breast, the growth is 97.3%.
Turning to `CC(C)(NC(=O)c1nn(CCCCCF)c2ccccc12)c1ccccc1`, the growth with A549/ATCC NSCLC is 76.4%; with DU-145 prostate, 102%; in the experiment on K-562 leukemia, 89.8%; in the experiment on RXF 393 renal, 112%; with SF-295 CNS it was 101%; in the experiment on UACC-257 melanoma, 77%. Moreover, the growth is 81.9% in the experiment with HT29 colon; 88.5% in the experiment on SNB-75 CNS; 87% in the experiment on SK-MEL-2 melanoma; 94.8% in the experiment with A498 renal; 88.3% in the experiment on HL-60(TB) leukemia; 103% in the experiment with OVCAR-5 ovarian. Further, the growth with OVCAR-4 ovarian is 88.5%; in the experiment on SK-OV-3 ovarian, 87.8%; with HS 578T breast, 96.6%; in the experiment with NCI/ADR-RES ovarian, 92.8%; with T-47D breast it was 75.4%; in the experiment with BT-549 breast, 73.5%.
Consider `Nc1ccc([N+](=O)[O-])c2c1Oc1ccccc1O2`, for which the growth in the experiment on A549/ATCC NSCLC was 93.8%; in the experiment on DU-145 prostate it was 93.1%; in the experiment on K-562 leukemia, 113%; in the experiment on RXF 393 renal it was 49.5%; in the experiment with SF-295 CNS, 85.1%; in the experiment on UACC-257 melanoma, 101%. Further, the growth in the experiment on HT29 colon was 103%; with SNB-75 CNS it was 82.8%; with SK-MEL-2 melanoma, 102%; with ACHN renal, 108%; with CAKI-1 renal, 58.3%; in the experiment on A498 renal, 72.9%. Further, the growth is -17.4% (active) in the experiment with HL-60(TB) leukemia; 88.1% in the experiment on OVCAR-5 ovarian; 94.5% in the experiment on OVCAR-4 ovarian; 88.9% with SK-OV-3 ovarian; 100% in the experiment on HS 578T breast; 99.4% in the experiment with NCI/ADR-RES ovarian. Moreover, the growth was 72.7% in the experiment with T-47D breast and 87% with BT-549 breast.
Consider `CCCCCCCCCCCCOc1ccc(C(=O)Oc2ccc(CSP3(=O)OCC4OC(n5cnc6c(N)ncnc65)C(F)C4OP(=O)(O)OCC4OC(n5ccc(=O)[nH]c5=O)C(F)C4O3)cc2)cc1` (centres undefined), for which the growth in the experiment on A549/ATCC NSCLC is 98.3%; with DU-145 prostate it was 103%; in the experiment with K-562 leukemia, 52.1%; in the experiment with RXF 393 renal it was 60.8%; in the experiment with SF-295 CNS, 110%; in the experiment on UACC-257 melanoma it was 31.4%. The growth in the experiment with HT29 colon is 78.8%; in the experiment with SNB-75 CNS it was 107%; in the experiment with SK-MEL-2 melanoma, 86.6%; with A498 renal, 71.3%; in the experiment with HL-60(TB) leukemia, -18.4% (active); in the experiment with OVCAR-5 ovarian, 115%. For the same compound, the growth in the experiment with OVCAR-4 ovarian is 54.2%; in the experiment on SK-OV-3 ovarian, 110%; in the experiment with HS 578T breast, 117%; with NCI/ADR-RES ovarian, 102%; in the experiment with T-47D breast it was 88.5%; with BT-549 breast, 81.6%.
